Values without a mark were called inactive. Activity calls are given as the source filed them. Calls come from the whole dose curve; as a rule, active = well fitted inhibition curve with a large enough effect in the repeat runs (not every such curve was filed as active); inconclusive = weak or mixed curves; inactive = flat fitted curve, though single readings scatter.
% is set by controls: 0 for no effect and ±100 for the full control effect; potency is the fitted concentration of half-maximal effect.

Sequence of Thyrotropin-releasing hormone receptor (Homo sapiens) (P34981 whole entry, looked up): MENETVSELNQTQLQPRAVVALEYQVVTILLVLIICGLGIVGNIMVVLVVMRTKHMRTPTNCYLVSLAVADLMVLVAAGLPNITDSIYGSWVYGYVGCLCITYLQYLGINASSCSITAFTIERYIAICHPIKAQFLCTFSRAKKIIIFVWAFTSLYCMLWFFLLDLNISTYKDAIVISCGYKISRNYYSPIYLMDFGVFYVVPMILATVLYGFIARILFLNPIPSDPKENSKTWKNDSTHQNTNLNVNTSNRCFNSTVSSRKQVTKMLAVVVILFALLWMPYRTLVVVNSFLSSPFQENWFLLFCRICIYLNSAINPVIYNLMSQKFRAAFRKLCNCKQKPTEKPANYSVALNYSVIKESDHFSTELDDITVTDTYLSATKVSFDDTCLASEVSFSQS

The assay has as its target Thyrotropin-releasing hormone receptor (Homo sapiens) (UniProt P34981). The experiment in a line: qHTS assay to identify small molecule antagonists of the thyrotropin-releasing hormone receptor (TRHR) signaling pathway (AID 1346877). To be noted: TRHR-HEK293, TRH-induced calcium fluorescence, antagonist mode; series mostly up to 51.3 µM; activity, negative = inhibition: at the top concentration. The source says: National Center for Advancing Translational Sciences [NCATS]
NIH Chemical Genomics Center [NCGC]
U.S. Environmental Protection Agency [EPA]
National Institutes of Environmental Health Sciences [NIEHS]
National Toxicology Program [NTP]
U.S. Food and Drug Administration [FDA]
Thyrotropin-releasing hormone (TRH) receptor (TRHR) is a G-protein-coupled receptor which binds the tripeptide thyrotropin releasing hormone. TRHR is found in the brain and, when bound by TRH, acts (through phospholipase C) to increase intracellular inositol trisphosphate. It plays a crucial role in the anterior pituitary where it controls the synthesis and secretion of thyroid stimulating hormone and prolactin. The TRHR-Hek293 assay is a cell-based assay, and it has the potential to screen G protein-coupled receptors. A compound/drug can either activate (agonist) or suppress (antagonist) GPCRs that can be monitored by levels of intracellular calcium. In this assay, the Tox21 10K compound library was screened to identify potential TRHR antagonists.
Tox21 Assay Protocol Summary:
The TRHR-Hek293 cells were dispensed at 1500cells/4uL/well in 1536-well black-clear bottom plates using a Multidrop dispenser. After the assay plates were incubated at a 37 C/5% CO2 incubator for 18 hours, 4 uL of Dye-Loading Solution was added to each well. The plates were incubated at 37 C for 2 hours. For agonist mode, 23 nL of compounds dissolved in DMSO, positive controls or DMSO only was transferred to the assay plate by a pin tool. The fluorescence intensity in the plates was measured using FDSS 7000EX kinetic plate reader for 3 min at 1 sec intervals. For antagonist mode, 23 nL of compounds dissolved in DMSO, positive controls or DMSO only was transferred to the assay plate by a pin tool. After 5 min incubation at room temperature, 1 uL of TRH was added on the top of the cell/compound mixtures to achieve a final agonist concentration of 1 nM. The fluorescence intensity in the plates was measured using FDSS 7000EX kinetic plate reader for 3 min at 1 sec intervals. Each test compound was measured at 15 concentrations and in triplicates.
A general note: Quantitative high-throughput screening tests each substance at several concentrations.
As for `O=C1C[C@@H]2OCC=C3CN4CC[C@]56c7ccccc7N1[C@H]5[C@H]2[C@H]3C[C@H]46`, the “activity, negative = inhibition” value is 0.273% [at 23.6 µM].
Turning to `COC(=O)c1ccccc1S(=O)(=O)NC(=O)Nc1nc(C)nc(OC)n1`, the “activity, negative = inhibition” value is -2.11%.
On the same count and under the same terms, then `CC1CCCC1`, with 0.919%; and `C#CCC1=C(C)C(OC(=O)C2C(C=C(C)C)C2(C)C)CC1=O` (stereo not given), with -8.1%; and `Nc1nc(N)nc(Cl)n1`, with 4.14%.
Regarding `O=[N+]([O-])c1cccc2cccc([N+](=O)[O-])c12`, the “activity, negative = inhibition” value is 0.409%.
Regarding `CN`, the “activity, negative = inhibition” value was 0.899%.
The same measure, in the same setting: under `C=CC(=C)C` stands 0.0481%.
On the same count and under the same terms, under `CCCCON=O` stands -1.06%; under `O=[N+]([O-])c1ccccc1-c1ccccc1`, -0.117%.
For the compound `CCCCCCCc1ccc(O)cc1`, the “activity, negative = inhibition” value was -9.36%.
Regarding `CC1=C2C[C@H]3[C@@H](CC=C4C[C@@H](O)CC[C@@]43C)[C@@H]2CC[C@]12O[C@@H]1C[C@H](C)CN[C@H]1[C@H]2C`, the “activity, negative = inhibition” value is 8.7% [at 23.6 µM].
As to `Nc1c(Cl)c(Cl)c(Cl)c(Cl)c1Cl`, the “activity, negative = inhibition” value was 1.56%.
On the same count and under the same terms, under `Cc1cnc2c(C(=O)O)c(Cl)ccc2c1` stands -1.72%; under `CN1C(=O)[C@@H](NC(=O)c2cc3ccccc3[nH]2)N=C(c2ccccc2)c2ccccc21`, 9.15% [at 23.6 µM]; under `O=Cc1ccccc1`, 7.79%.
With `CCC1COC(Cn2cncn2)(c2ccc(Cl)cc2Cl)O1` (stereo not given), the “activity, negative = inhibition” value was -5.83%.
The same measure, in the same setting: under `CCN(CC)Cc1nccn1-c1ccc([N+](=O)[O-])cc1C(=O)c1ccccc1Cl` stands 5.35% [at 23.6 µM].
The same measure, in the same setting: under `ClSC(Cl)(Cl)Cl` stands -2.69%; under `c1cc[n+]2c(c1)-c1cccc[n+]1CC2`, -0.728% [at 23.6 µM].
The same measure, in the same setting: then `COC(=O)N(OC)c1ccccc1COc1ccn(-c2ccc(Cl)cc2)n1`, with -6.6%.
For the compound `CO/N=C(\C(=O)OC)c1ccccc1CO/N=C(\C)c1cccc(C(F)(F)F)c1`, the “activity, negative = inhibition” value is 0.499%.
On the same count and under the same terms, then `N#CC(C#N)=NNc1cccc(Cl)c1`, with -7.83%.
On the same count and under the same terms, then `CCCCC(CC)COC(=O)OOC(C)(C)C` (stereo not given), with 1.98%; and `O=c1[nH]c(Cl)c(Cl)cc1Cl`, with 0.145%.
Still for that read-out and setting: then `CC1(C)[C@H](/C=C2\CCSC2=O)[C@@H]1C(=O)OCc1coc(Cc2ccccc2)c1`, with 4.37%.
Regarding `CNC(=O)/C=C(\C)OP(=O)(OC)OC`, the “activity, negative = inhibition” value was 3.3%.
As for `CCOP(=S)(NC(C)C)Oc1ccccc1C(=O)OC(C)C` (stereo not given), the “activity, negative = inhibition” value was -9.89%.
Same read-out and setting: under `ClC(Cl)C(Cl)(Cl)Cl` stands 0.0947%; under `CCOP(=O)(OCC)Oc1nc(Cl)c(Cl)cc1Cl`, -8.83%; under `CCN(CC)CCc1c[nH]c2ccccc12`, 5.83%.
Consider `c1ccc(Nc2ccc(Nc3ccccc3)cc2)cc1`, for which the “activity, negative = inhibition” value is 0.781%.
On to `NC1CCC(CC2CCC(N)CC2)CC1` (stereo not given), for which the “activity, negative = inhibition” value was 2.81%.
On the same count and under the same terms, then `CCC(OC(C)=O)C(CC(C)NC)(c1ccccc1)c1ccccc1` (stereo not given), with -1.61%; and `CCC(C)Br` (stereo not given), with -3.91%.
On to `C=C(C)C(=O)[O][Sn]([CH2]CCC)([CH2]CCC)[CH2]CCC`, for which the Potency is 2.69 µM (active).
Regarding `Oc1cc(Cl)cc(Cl)c1`, the “activity, negative = inhibition” value was -8.28%.
Take `CCCCC(CC)COC(=O)c1ccccc1C(=O)OCC(CC)CCCC` (stereo not given): the “activity, negative = inhibition” value is 0.207%.
As for `CC#C[C@]1(O)CC[C@H]2[C@@H]3C[C@H](C)C4=CC(=O)CC[C@]4(C)[C@H]3CC[C@@]21C`, the “activity, negative = inhibition” value was -15.8% [at 23.6 µM].
Still for that read-out and setting: then `CCOC(=O)Cc1ccccc1`, with 0.457%.

Values taken from PubChem BioAssay (Tox21).
